# IL-1B inflam inh: blocks inflammasome-driven IL-1 beta release; THP-1 LPS/ATP IL-1B secretion, AlphaLISA, 16 h; hits give low values; activity change, % at 57.5 µM; hit rate 4.7% among 360,000; AID 743279; in the data active = activity change below about -50%; inconclusive = mostly about -30% to -49%
#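 Secreted IL-1B measured by AlphaLISA bead assay after 16 h compound exposure of THP-1 cells; compounds (final up to 57.5 uM) added 1 h before LPS (250 ng/mL) and ATP (1.25 mM) stimulation; lower signal means less secretion.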
# DT40 TDP1 CPT: growth inhibition of DT40 Tdp1-/-;hTDP1 cells with camptothecin (screen for TDP1 inhibitors); chicken DT40 Tdp1-/-;hTDP1 cells + 20 nM CPT, ATP luminescence, 48 h; Potency, µM (top dose mostly 46.2 µM), inactives show top-dose activity change, negative = growth inhibition, actives largely listed as inhibitors; hit rate 12% among 420,000; AID 686979; also: potency is read from the fitted curve at half-maximal effect; nearly all actives have a fitted effect of over 55% in size
#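 Cell growth measured by CellTiter-Glo luminescence after a minimum 48 h, 37 C compound exposure with 20 nM CPT in Tdp1-knockout DT40 cells stably expressing hTDP1, seeded 400/well; qHTS titration format.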
# CtBP-E1A blk: CtBP/E1A binding inhibition; activity change, % (concentration not given with the values); hit rate 0.49% among 340,000; AlphaScreen GST-E1A/His-CtBP binding, 1536-well; hits give low values; in the data active = activity change below about -65%; inconclusive = mostly about -30% to -63%
#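 Homogeneous bead-based format: GST-tagged E1A captured on glutathione donor beads, His-tagged CtBP on nickel acceptor beads; compounds precede bead addition by 2 h at 37 °C.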
# TDP1 inh: blocks human tyrosyl-DNA phosphodiesterase 1; Potency, µM (titrated, usually from 130 µM), without a hit: top-dose activity change, negative = inhibition, usual class: inhibitors; hit rate 0.28% among 350,000; AID 485290; Q9NUW8; recombinant TDP1, AlphaScreen DNA substrate cleavage; also: potency is read from the fitted curve at half-maximal effect; nearly all actives have a fitted effect of over 40% in size
#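 Enzyme-compound mixtures sat 15 min at room temperature, followed by a 5 min reaction with 15 nM final substrate and 10 min with AlphaScreen beads. Recombinant human Tdp1 was used at 1 nM final.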
# Six1-Eya2 blk: blocks human Six1 binding to Eya2; activity change, % (test concentration not listed); hit rate 0.56% among 360,000; AID 651725; AlphaScreen GST-Six1/His-Eya2 binding, biochemical; hits give low values; Q15475+O00167; in the data active = activity change below about -65%; inconclusive = mostly about -30% to -63%
# Target sequence (O00167 whole entry, looked up): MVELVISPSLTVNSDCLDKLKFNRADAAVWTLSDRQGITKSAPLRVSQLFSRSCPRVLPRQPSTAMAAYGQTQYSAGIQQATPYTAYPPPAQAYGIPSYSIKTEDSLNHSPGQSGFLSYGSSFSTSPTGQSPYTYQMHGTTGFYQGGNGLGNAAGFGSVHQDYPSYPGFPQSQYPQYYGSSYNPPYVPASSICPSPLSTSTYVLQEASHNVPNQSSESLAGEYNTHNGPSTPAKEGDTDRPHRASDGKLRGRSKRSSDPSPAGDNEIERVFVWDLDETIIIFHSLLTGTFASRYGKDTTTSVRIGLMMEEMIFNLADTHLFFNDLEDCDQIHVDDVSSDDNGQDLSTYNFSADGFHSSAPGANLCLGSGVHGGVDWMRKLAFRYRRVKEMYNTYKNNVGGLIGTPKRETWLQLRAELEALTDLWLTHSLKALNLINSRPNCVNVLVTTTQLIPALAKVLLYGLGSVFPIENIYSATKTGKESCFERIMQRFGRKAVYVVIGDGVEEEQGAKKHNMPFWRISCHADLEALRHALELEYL
# Target sequence (Q15475 whole entry, looked up): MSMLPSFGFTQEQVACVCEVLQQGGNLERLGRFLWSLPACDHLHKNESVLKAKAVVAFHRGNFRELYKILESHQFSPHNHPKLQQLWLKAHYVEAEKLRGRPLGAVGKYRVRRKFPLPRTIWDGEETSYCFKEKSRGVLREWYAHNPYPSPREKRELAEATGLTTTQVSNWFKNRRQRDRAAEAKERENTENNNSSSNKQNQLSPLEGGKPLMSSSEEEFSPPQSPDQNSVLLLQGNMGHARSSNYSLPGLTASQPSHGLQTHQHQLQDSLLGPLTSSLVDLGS
#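 GST-Six1 + His-Eya2 (5X stock: 250/500 nM); Tris pH 8.0, 300 mM NaCl, 0.05% BSA, 0.02% Tween 20; GSH donor/Ni acceptor beads; 1 h 37 °C dark; AlphaScreen readout.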
# DT40 TDP1 no CPT: qHTS for Inhibitors of human tyrosyl-DNA phosphodiesterase 1 (TDP1): qHTS in cells in absence of CPT; DT40 Tdp1-/- hTDP1 cells, no CPT, ATP luminescence, 48 h; Potency, µM (highest dose often 46.2 µM), without a hit: at the top dose activity change, negative = growth inhibition, actives largely listed as inhibitors; hit rate 15% among 420,000; also: potency is read from the fitted curve at half-maximal effect; nearly all actives have a fitted effect of over 55% in size
#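 Growth kinetics read by CellTiter-Glo luminescence after ≥48 hr at 37 °C. Cells: DT40 Tdp1-/- stably carrying human TDP1, 400 per well, compound exposure in the absence of CPT (DMSO vehicle).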
# An asterisk follows results filed as active; i = inactive; ? = inconclusive; nt = no result given; [ ] = dose if it differs, or a comment. Sampled rows, rich in hits. Any-hit rate of the full collection: about 18%. Unless noted, calls follow the shape of the dose curve; as a rule, active = well fitted curve in the direction sought with a large enough effect; inconclusive = small, poorly fitted or top-dose-only effect, or another doubt; inactive = no such curve, though single readings can be large; an effect the other way counts as inactive or inconclusive. % is scaled to controls: 0 for no effect and ±100 for the full control effect.
SMILES,IL-1B inflam inh,DT40 TDP1 CPT,CtBP-E1A blk,TDP1 inh,Six1-Eya2 blk,DT40 TDP1 no CPT
CC1=NN(C(N)=S)C(=O)C1N=Nc1c(C)cc(C)cc1C (centres undefined),11.9,0.517µM*,-9.3,6.0%,-7.0,0.581µM*
O=C(NNC(=S)NCc1ccccc1)c1ccccc1OC(F)F,0.2,0.0%,9.1,-7.9%,4.1,-14.7%
CS(=O)(=O)c1ccc(C(=O)NCC2(N3CCCCC3)CCCCC2)cc1,6.2,-4.9%,-14.0,5.6%,-1.1,-9.1%
Cc1nc(NC2CCCC2)sc1C(=O)N(C)C,-19.0,-19.9%,7.7,1.4%,8.7,-14.7%
Cc1cccc(C)c1NC(=O)C1c2ccccc2OCC(=O)N1Cc1cccnc1 (centres undefined),2.6,-5.0%,6.0,nt,-1.9,7.6%
Fc1ccc(-[n+]2nc(Nc3ccccc3)sc2-c2ccc(OCc3ccccc3)cc2)cc1,1.5,16.4µM*,-1.4,nt,-9.6,23.1µM*
O=C(NCCCN1CCCC1=O)C(=O)NCC1OCCCN1S(=O)(=O)c1cc(F)ccc1F (centres undefined),i,-5.4%,1.7,1.3%,9.2,-16.0%
Cc1cc(NC(=O)Nc2cccc(C(F)(F)F)c2)no1,7.1,-4.1%,-3.0,3.1%,-3.6,?
COCCNC(=S)NCc1ccc2[nH]c3c(c2c1)CCCC3,12.5,-15.3%,-16.0,6.9%,-16.8,-26.1%
COc1ccccc1NC(=S)NNC(=S)Nc1ccc(OC(F)F)cc1,-85.5*,?,-8.1,4.4%,0.1,20.6µM*
CC(CN1CC(=O)NC(=O)C1)N1CC(=O)NC(=O)C1 (centres undefined),0.8,?,1.0,10.6%,0.7,?
Brc1ccc(C2=N[C@@H](Cc3ccccc3)CO2)cc1,nt,nt,nt,-7.1%,nt,nt
COc1ccc(C(=O)NCC2OCCc3ccccc32)cc1OC (centres undefined),?,-4.9%,-0.4,2.5%,10.5,-0.3%
CN(C1CCCCC1)S(=O)(=O)c1ccc(SCC(N)=O)nc1,?,-5.3%,-2.5,nt,11.7,-23.5%
Cc1ccc(Cl)cc1Nc1nn2c(=O)c3ccc(C(=O)Nc4ccc(F)cc4)cc3nc2s1,nt,3.66µM*,nt,8.5%,nt,2.31µM*
CCOC(=O)c1sc(NC(=O)c2cc3n(n2)C(C(F)(F)F)CC(c2cccs2)N3)c(C(=O)OCC)c1C (centres undefined),-14.2,?,1.0,-3.9%,?,13µM*
O=C(OCc1ccccc1)/C(=C/c1cccc(Br)c1)NC(=O)c1ccco1,0.0,?,3.8,4.2%,-6.1,?
Cc1ccccc1-n1c(SCc2ccc(Cl)cc2)nc2[nH]ncc2c1=O,nt,16.4µM*,nt,13.0%,nt,18.4µM*
COc1ccc(/C=C2\SC(=O)N(CCNC(=O)C3=COCCO3)C2=O)cc1,14.9,1.3µM*,3.4,nt,20.9,1.3µM*
O=S1(=O)N=C(N/N=C/c2ccccn2)c2ccccc21,107.9,?,-81.0*,8.0%,-87.8*,?
COc1ccc(NC(=O)C2C3C=CC4(O3)C2C(=O)N(CCCN2CCCCC2)C4C(=O)NC2CCCC(C)C2C)cc1 (centres undefined),-7.0,17.6%,-2.1,1.8%,-2.5,0.1%
COc1ccc(Cl)cc1NC(=O)CSc1cn(CC(=O)N2CCCC2)c2ccccc12,nt,11.6µM*,nt,5.1%,nt,3.26µM*
CCOc1ccc(NC(=O)c2c(NCc3cccs3)sc3c2CCCCC3)cc1,nt,?,nt,2.8%,nt,23.1µM*
COc1ccccc1Oc1c(C)oc2c(CN(C)C)c(O)ccc2c1=O,-1.0,-1.8%,-12.2,1.8%,9.5,-0.1%
Cc1cc(C)c(C(=O)COC(=O)CCn2c(C)csc2=O)cc1C,11.5,-16.2%,0.0,-6.2%,13.0,-11.6%
SMILES,IL-1B inflam inh,DT40 TDP1 CPT,CtBP-E1A blk,TDP1 inh,Six1-Eya2 blk,DT40 TDP1 no CPT
CCOC(=O)C(=N/O)/C(C)=N/NC(=O)C(=O)Nc1ccc(Cl)cc1,-22.5,4.11µM*,nt,1.2%,-6.2,2.06µM*
CN(Cc1nccs1)C(=O)c1cc(COc2cccc3cnccc23)on1,-14.9,7.31µM*,nt,5.4%,-1.2,10.3µM*
Cc1sc(N/N=C/c2cc([N+](=O)[O-])ccc2O)nc1-c1ccccc1,7.4,14.6µM*,nt,2.7%,-10.6,14.6µM*
COCCN(C(=O)COC(=O)c1ccc2ccccc2c1)c1c(N)n(Cc2ccccc2)c(=O)[nH]c1=O,-10.3,-21.1%,-0.5,nt,11.9,-26.0%
CN1C(=O)C(O)(CC(=O)c2ccncc2)c2ccccc21 (centres undefined),-52.8*,?,-0.4,-2.0%,2.9,?
CCC(Sc1nc2ccsc2c(=O)n1-c1ccc(Cl)c(C)c1)C(=O)NCc1ccco1 (centres undefined),-71.0*,?,-11.4,7.7%,-14.0,?
COc1ccc(C(=O)NC(C)C2CC3CCC2C3)c(OC)c1 (centres undefined),-3.3,23.1µM*,2.9,3.0%,3.5,20.6µM*
COc1ccc(S(=O)(=O)N2CCC(c3nnnn3-c3ccccc3)CC2)cc1OC,nt,?,nt,4.7%,nt,?
CC1C(=O)N(Cc2cn(CCC3OCCCO3)nn2)CCS(=O)(=O)N1Cc1ccc(-c2ccc(Cl)cc2)cc1 (centres undefined),-7.4,11.6µM*,-1.4,nt,1.3,6.51µM*
COC(=O)C/C=C\[C@@H](C)[C@@H](/C=N\O[C@@H](C)CN1CCCc2nc(C)c(C)cc21)NS(=O)(=O)c1ccc(C)cc1,nt,nt,nt,10.1%[21 µM],nt,nt
CSc1ccc(-c2sc(Nc3ccccc3)n[n+]2-c2ccccc2)cc1,-10.6,16.4µM*,-27.6,nt,?,?
COc1cc(NC(=O)CN(C)Cc2cccc(F)c2)c(C)cc1[N+](=O)[O-],2.8,?,3.8,-1.2%,-7.8,20.6µM*
CN(C)c1ccc(-c2ccncc2)cc1,nt,nt,nt,-3.6%,nt,nt
COC(=O)c1cc(OC)c(OC)cc1NC(=S)NC(=O)c1ccco1,4.5,20.6µM*,-15.2,0.8%,-15.1,10.3µM*
